# Screening data (PubChem)
# Rows were chosen to be rich in hits. Some 2.1% of all compounds tested hit in one or more screens of this group.
# IEC-6 cytotox: counter-screen for KLF5 inhibitors: cytotoxicity in IEC-6 cells. IEC-6 cytotoxicity, luminescence viability. inhibition, % at 5 µM. 290,000 tested, 0.78% active. AID 1825;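 also: 0% = plate median of test compound wells and 100% = cytotoxic reference compound wells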
# Ba/F3 V617F tox: reduce viability of Ba/F3 cells dependent on JAK2V617F | Ba/F3 EpoR-JAK2V617F viability, ATP luminescence | inhibition, % at 5.6 µM | 220,000 tested, 1.1% active;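 active = inhibition above the campaign mean plus 3 SD over all tested compounds, cut at about 24% in these data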;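 also: cytokine-independent growth of Ba/F3 cells driven by EpoR plus mutant JAK2; 0% = DMSO-treated cells and 100% = JAK inhibitor I control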
# BaF3 parental: reduces parental Ba/F3 cell viability, JAK2V617F counter-screen | inhibition, % at 5.6 µM | 220,000 tested, 1.1% active | CellTiter-Glo ATP luminescence;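 active = inhibition above a per-campaign cutoff, the mean inhibition of all tested compounds plus 3 SD, cut at about 27% in these data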;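 also: 0% = DMSO wells and 100% = JAK Inhibitor I control wells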
# APP transl inh: APP translation inhibition; SH-SY5Y APP 5'UTR-luciferase reporter, luminescence; inhibition, % at 2 µM; AID 1285; 190,000 tested, 0.82% active;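 active = inhibition above a set limit, derived from the sample mean plus 3 SD, cut at about 45% in these data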
# aSyn UTR inh: 5' untranslated region of α-synuclein, MLPCN primary screen; alpha-synuclein 5'UTR reporter, inhibitor activity; 300,000 tested, 0.82% active; inhibition, % (tested at 7.5 µM); AID 1813; in the data active = inhibition above about 60%;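 also: H4 neuroglioblastoma cells stably carrying SNCA 5'UTR luciferase fusion; 0% = DMSO wells and 100% = positive control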
# KLF5 inhibitor: suppresses KLF5 promoter-driven expression | AID 1700 | 290,000 tested, 0.23% active | inhibition, % at 5 µM | DLD-1 KLF5 promoter-luciferase reporter, luminescence;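 active = inhibition above a per-plate limit of that plate's mean compound inhibition plus 3 SD, cut at about 60% in these data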;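 also: 0% = DMSO wells and 100% = LY294002 at 200 µM; higher means less KLF5 promoter-driven luciferase light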
# IEC-6 tox confirm: confirmation of cytotoxic compounds in rat IEC-6 intestinal epithelial cells; AID 1907; 1,900 tested, 63% active; IEC-6 rat intestinal epithelial viability, luminescence; inhibition, % at 5 µM; shares compounds with IEC-6 cytotox;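 also: 0% = vehicle and 100% = reference cytotoxic drug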
# * hit, by the source's call; · = not tested or not shown. Rule as the data show it, unless noted: active = inhibition above about 22%; inactive = the rest.
SMILES,IEC-6 cytotox,Ba/F3 V617F tox,BaF3 parental,APP transl inh,aSyn UTR inh,KLF5 inhibitor,IEC-6 tox confirm
O=C(OCC1OC2C(Oc3nc(=O)ccn32)C1O)c1ccccc1 (stereo unspecified),3.1,-0.2,1.2,-9.9,-2.3,-3.8,·
O=c1c(Cl)c(Cl)cnn1Cc1ccc(F)cc1,26.9*,6.7,-3.4,50.7*,-57.3,-22.8,11.2
Cc1cc(NCc2ccccn2)n2ncc(-c3ccc(Cl)cc3)c2n1,29.0*,-1.9,0.1,·,-96.7,-14.3,30.4*
Cc1ccc(S(=O)(=O)c2ncccc2[N+](=O)[O-])cc1,100.6*,·,·,·,-38.8,25.0,1.8
O=C(Nc1ncccn1)C12CC3CC(CC(C3)C1)C2,4.2,-4.7,0.9,·,-10.5,1.4,·
CCCCCNC1=CC(=O)CC(c2ccccc2)C1 (stereo unspecified),2.6,0.1,4.5,8.3,-11.7,-37.9,·
Cc1cnc(NC(=O)COc2cccc3c2OC(C)(C)C3)s1,30.0*,5.9,10.6,28.6,-13.3,41.9,33.6*
CCn1c(SCC(=O)c2ccccc2)nc2ccccc2c1=O,61.2*,2.9,7.4,1.9,-20.7,-8.2,36.6*
O=C(NCc1cccnc1)c1ccc([N+](=O)[O-])cc1,-2.6,1.0,5.8,-2.0,9.9,-16.9,·
CSc1ccccc1NC(=O)CN(c1ccccc1Br)S(C)(=O)=O,-14.7,-0.1,3.1,-4.6,31.5,-20.0,·
CCOC(=O)c1[nH]c(C)c(/C(O)=C2\C(=O)C(=O)N(CCN(C)C)C2c2ccc(C)o2)c1C (stereo unspecified),25.3*,5.7,6.2,5.5,10.1,19.5,10.6
O=C(NNc1ccccc1F)c1ccccc1,25.5*,10.5,-6.6,·,2.6,-2.3,-8.5
CC(C)(C)C1CCc2c(sc(NC(=O)CSc3ncn[nH]3)c2C#N)C1 (stereo unspecified),-1.1,-5.0,2.4,13.9,3.2,-20.2,·
CCCN1CCC(NCc2cn(C)nc2-c2ccc(Oc3ccccc3)cc2)CC1,35.9*,52.5*,67.5*,·,-33.2,-8.9,43.0*
Cc1ccc(CNC(=O)Cc2ccc(-n3cccc3)cc2)cc1,3.1,4.3,7.6,24.8,-3.1,-18.2,·
Cc1cc(NCc2ccccn2)n2ncc(-c3ccccc3)c2n1,83.8*,0.1,5.7,·,-154.8,-40.6,30.9*
COc1ccc(COc2cc(-c3cccc(OC)c3)nc3ccc(NC(=O)c4ccccc4)cc23)cc1,5.0,-0.1,5.6,-1.1,-1.2,-13.5,·
CC(=O)c1ccc(OCC(C)Oc2ccc(C#N)cc2)cc1 (stereo unspecified),-2.7,-0.2,-1.7,·,-1.3,-14.8,·
Fc1ccc(NC(=S)N2CCOCC2)cc1Cl,58.1*,96.6*,100.3*,-14.4,22.6,6.1,7.9
C/C(=N\NC(=O)c1ccc(Cl)cc1)c1ccccn1,22.8*,·,·,·,-62.9,33.2,98.6*
CCc1ccc(NC(=O)c2nc(S(=O)(=O)Cc3ccccc3)ncc2Cl)cc1,88.0*,·,·,·,90.7*,14.8,6.8
CCN(CC)CCNC(=O)c1ccc(Cl)c(S(=O)(=O)Nc2ccccc2OC)c1,1.6,1.1,2.2,-9.2,8.6,5.4,·
CC1(C)Cc2cccc(OCC(=O)Nc3ccccc3F)c2O1,·,·,·,·,8.0,·,·
CCCCCCCNC(=O)C1(CC2CC(c3ccc(Cl)cc3)=NO2)CCN(C(=O)CCCCCBr)CC1 (stereo unspecified),-2.1,·,·,·,-2.0,-6.7,·
CCC(=O)N1CCN(c2ccc(NC(=O)c3ccc([N+](=O)[O-])o3)cc2Cl)CC1,67.3*,87.8*,60.0*,92.5*,77.4*,14.3,63.3*
CCN(C(=O)COC(=O)c1oc2ccc(OC)cc2c1C)C1CCCCC1,·,·,·,·,-5.5,·,·
O=C(O)COc1ccccc1C(Nc1cccnc1)c1cc(Cl)c2cccnc2c1O (stereo unspecified),-6.2,2.9,6.3,-13.3,5.6,-10.9,·
COc1ccc(-n2cc(-c3ccccc3)[nH]c2=S)c(OC)c1,26.4*,·,·,·,-74.9,3.2,3.7
Clc1ccc(C2=Nn3c(nnc3-c3n[nH]c4c3CCC4)SC2)cc1,31.5*,54.5*,50.4*,89.2*,58.3,-10.4,49.9*
Cc1nnc(NC(=O)c2nc(S(=O)(=O)Cc3ccccc3C)ncc2Cl)s1,68.9*,·,·,·,-38.7,19.5,17.0
